Compounds with a hit are over-represented: about 3.7% of the library has one in this group of screens.
NLRP3 yeast inh: inhibitors of NALP3 inflammasome in yeast; Yeast reconstituted NLRP3/ASC/caspase-1, beta-gal luminescence, 24 h; inhibition, % at 10 µM; hit rate 0.39% among 330,000;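 active means inhibition of 50% or more; inactive means inhibition below 50%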
TIM10 inh: TIM10 yeast growth inhibition; S. cerevisiae TIM10 strain growth, BacTiter-Glo luminescence, 24 h; inhibition, % at 10 µM; hit rate 1.4% among 330,000;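 active means inhibition of 40% or more at the single tested concentration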;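 further: wild-type TIM10 isogenic control strain grown at permissive 25 °C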
tim10-1 inh: inhibits growth of tim10-1 mutant yeast. S. cerevisiae tim10-1 ts strain growth, BacTiter-Glo, 24 h. hit rate 2.2% among 330,000. inhibition, % at 20 µM;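 active means inhibition of at least 40%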;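 further: mutant grown at 25 °C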
PfHsp90 set2: inhibits growth of yeast expressing Plasmodium falciparum Hsp90; S. cerevisiae expressing PfHsp90, BacTiter-Glo ATP, 48 h; yeast lacking PDR1 and PDR3 efflux regulators; AID 504621; hit rate 0.32% among 310,000; inhibition, % at 9.4 µM;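 active means every replicate shows inhibition above about 80%, whatever the replicate mean, limit read from the data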
tim23-1 inh: tim23-1 yeast growth inhibition | S. cerevisiae tim23-1 growth, BacTiter-Glo luminescence, 24 h | inhibition, % at 20 µM | hit rate 1.3% among 330,000 | AID 463212;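 active means growth inhibition of the mutant yeast at or above 50%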;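 further: temperature-sensitive mutant grown at 25 °C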
NALP3 yeast conf: confirmation of NALP3 inhibitors in yeast; shares compounds with NLRP3 yeast inh; yeast expressing human NALP3, luminescence; inhibition, % at 10 µM; hit rate 81% among 1,300; AID 435006; in the data active means inhibition above about 48%
Casp1 ASC ctr: caspase-1-ASC yeast counter-screen hit | inhibition, % at 10 µM | shares compounds with NLRP3 yeast inh | yeast expressing Caspase-1-ASC, luminescence counter screen | hit rate 66% among 1,000
NALP3 yeast rt: confirmation retest of NALP3 inhibitors in yeast; inhibition, % at 10 µM; shares compounds with NLRP3 yeast inh; yeast expressing human NALP3, luminescence read-out; hit rate 53% among 1,000; AID 488794
Numbers stand for hits; 0 = inactive; - = not tested or not shown; ! = not active in a repeat. Unless noted, no stated cut-off is given here; in the data, active means inhibition above about 50%; inactive means the rest.

SMILES | NLRP3 yeast inh | TIM10 inh | tim10-1 inh | PfHsp90 set2 | tim23-1 inh | NALP3 yeast conf | Casp1 ASC ctr | NALP3 yeast rt
COc1cc(Cl)ccc1OCc1cc(C(=O)NCCCN2CCCC2=O)no1 | 0 | 0 | 0 | 0 | 0 | - | - | -
Cc1cc(C)n2nc(SC(C)C(=O)N3CCOCC3)nc2n1 (stereo not given) | 0 | 0 | 0 | - | 0 | - | - | -
CC(=O)Oc1ccccc1C(=O)Nc1ccccc1C(=O)N1CCCC1 | 0 | 0 | 0 | 0 | 0 | - | - | -
C=C(CC[C@@H](O)C(C)(C)O)[C@H]1CC[C@]2(C)[C@@H]1CCC1[C@@]3(C)CC[C@H](O)C(C)(C)C3CC[C@]12C (stereo not given in full) | 58 | 0 | 0 | 0 | 0 | 0 | 0 | 0
Cc1cccnc1Nc1nc(-c2ccccn2)cs1 | 74 | 0 | 0 | 106 | 0 | 84 | 97 | 92
N#C/C(=N\Nc1ccc(Cl)c(Cl)c1)C(=O)C1CC1 | 62 | 0 | 0 | 0 | 0 | 87 | - | -
Cc1nc2ccccc2c(N)c1C(=O)/C=C/c1ccccc1 | 75 | 0 | 0 | 0 | 0 | 74 | 56 | 0
O=C1CC(N2CCCCCC2)C(=O)N1c1ccc2c(c1)OCO2 (stereo not given) | 0 | 0 | 0 | 121.3 | 0 | - | - | -
COc1ccc(OC)c(Nc2cc(-c3ccccc3)nc(N)n2)c1 | 0 | 0 | 0 | - | 0 | 0 | 0 | 0
Cn1c(CSc2nc3ccccc3s2)n[nH]c1=S | 0 | 0 | 0 | 0 | 0 | - | - | -
CNc1ncnc2c1ncn2-c1ccccc1 | - | - | - | 0 | - | - | - | -
COc1ccc(NC(=O)CN2CCN(S(=O)(=O)N3CCCCCC3)CC2)cc1 | 0 | 0 | 0 | 0 | 0 | - | - | -
CCn1cc(C(=O)NCC(OC)OC)c(=O)c2cc(S(=O)(=O)N(C)C3CCCCC3)ccc21 | 0 | 0 | 0 | 0 | 0 | - | - | -
CC1=NN(c2ccc(C)cc2)C(=O)/C1=C/c1ccc(-c2cc([N+](=O)[O-])ccc2O)o1 | 0 | 0 | 0 | 0 | 0 | - | - | -
Oc1ccc(N=Cc2ccc(OCc3ccccc3)cc2)cc1 | 51 | 0 | 0 | 0 | 0 | 0 | - | -
COCCNC(=O)/C(C#N)=C/c1ccc(C(=O)O)cc1 | 0 | 0 | 0 | 0 | 0 | - | - | -
CN1CCN(NC(=O)c2cccs2)CC1 | 0 | 0 | 0 | 0 | 0 | - | - | -
CCN(CC(=O)Nc1c(F)cccc1F)C(=O)c1ccc2c(c1)S(=O)(=O)N=C1CCCCCN12 | 0 | 0 | 0 | 0 | 0 | - | - | -
CC1(C)c2ccccc2-n2c1cc1oc(=O)cc(O)c1c2=O | 76 | 0 | 0 | 0 | 0 | 80 | 67 | 72
Cc1cccc2c1-c1sc(C(=O)Nc3ccccc3N3CCN(C)CC3)cc1CO2 | 55 | 0 | 0 | 0 | 0 | 64 | - | -
N#Cc1cc(C(=O)c2cc(Cl)ccc2O)cn(-c2ccccc2)c1=O | 0 | 0 | 0 | 0 | 0 | - | - | -
Cc1ccc(S(=O)(=O)Nc2ccc3cc([N+](=O)[O-])ccc3c2[N+](=O)[O-])cc1 | - | - | - | 110.8 | - | - | - | -
OC(c1ccc(Cl)cc1)c1nccc2ccccc12 (stereo not given) | 58 | 0 | 0 | 0 | 0 | 67 | 65 | 0
CCSc1nc2sc3c(c2c(=O)n1-c1ccccc1)CCN(C)C3 | 51 | 0 | 0 | 0 | 0 | 66 | 0 | 0
CC1CCc2c(nc3sc4c(c3c2N)CCCC4)C1 (stereo not given) | 54 | 0 | 0 | 0 | 0 | 77 | 67 | 58
SMILES | NLRP3 yeast inh | TIM10 inh | tim10-1 inh | PfHsp90 set2 | tim23-1 inh | NALP3 yeast conf | Casp1 ASC ctr | NALP3 yeast rt
N/C(=N\OC(=O)COc1ccc(Br)cc1)c1cccc([N+](=O)[O-])c1 | 0 | 0 | 0 | 0 | 0 | - | - | -
Cc1ccccc1NC(=O)c1ccc(Nc2c([N+](=O)[O-])cc([N+](=O)[O-])c3ccccc23)cc1 | 56 | 0 | 0 | 0 | 0 | 0 | - | -
COc1ccc(N(CC(=O)N/N=C/c2ccc(OC)cc2OC)S(=O)(=O)c2ccccc2)cc1 | 0 | 0 | 0 | 0 | 0 | - | - | -
CCCCCNC(=O)C(=O)C1C(=O)Nc2ccccc21 (stereo not given) | 52 | 0 | 0 | 0 | 0 | 71 | 0 | 51
O=C(NC1CC1)c1ccc(NC(=O)C2CCC2)cc1 | - | - | - | 0 | - | - | - | -
CCn1c(O)c(C=Nc2ccccc2)sc1=S | 54 | 0 | 0 | - | 0 | 58 | 56 | 60
c1ccc2c(c1)CSc1ccccc1N2 | 53 | 0 | 0 | - | 0 | 0 | - | -
Cc1ccc(-c2nc(S(=O)(=O)c3ccc(C)cc3)c(N(C)C)o2)cc1 | 71 | 0 | 0 | 0 | 0 | 66 | 82 | 62
Cc1[nH]oc(=O)c1N=Nc1c(Cl)cccc1Cl | 0 | 0 | 0 | 106 | 0 | - | - | -
O=C(Nc1nnc(-c2ccco2)s1)c1ccccc1 | 53 | 0 | 0 | 0 | 0 | 58 | 57 | 0
O=C(c1cc(COc2ccc(F)cc2Cl)on1)N1CCCCC1c1cccnc1 (stereo not given) | 0 | 0 | 0 | 0 | 0 | - | - | -
O=C(NC(=S)Nc1cccc([N+](=O)[O-])c1)c1ccccc1 | 51 | 0 | 0 | 0 | 0 | 64 | 0 | 0
N#C/C(=N\Nc1ccccc1)C(N)=S | 0 | 0 | 0 | 0 | 0 | - | - | -
CC(=O)Oc1c(I)cc(I)cc1C(=O)Nc1ccc(Cl)cc1 | 60 | 0 | 0 | - | 0 | 77 | 0 | 58
CCC(=O)c1ccc(OCC(=O)NCc2ccccc2CN2CCCC2)cc1 | 0 | 0 | 0 | 0 | 0 | - | - | -
CCN(CC)c1ccc(NC(=O)COc2ccc(C)cc2)cc1 | 0 | 0 | 0 | 0 | 0 | 0 | 0 | 0
CC(O)(c1ccc(Cl)cc1)C(c1ccccc1)c1ccccn1 (stereo not given) | - | - | - | 0 | - | - | - | -
C=CCNc1nc(SC)nc2ccsc12 | 0 | 0 | 0 | 0 | 0 | - | - | -
O=c1sc2ccccc2c(N2CCOCC2)c1[N+](=O)[O-] | 0 | 0 | 0 | 0 | 0 | - | - | -
CCN(CC)C(=O)N1CCN(S(=O)(=O)c2ccc(C)cc2)CC1 | 0 | 0 | 0 | - | 0 | - | - | -
C[C@@H](C[C@@H](O)[C@H](O)C(C)(C)O)[C@@H]1CC[C@]2(C)C3=CC[C@H]4C(C)(C)C(=O)CC[C@]4(C)[C@H]3CC[C@@]12C | 62 | 0 | 0 | 0 | 0 | 76 | - | -
Cc1ccc(/C=N/N(C)S(=O)(=O)c2ccc(C)cc2)cc1 | 51 | 0 | 0 | 0 | 0 | 58 | 58 | 0
Cc1cccc(NC(=S)NCC23C=CC(O2)C2C(=O)N(c4ccc(Cl)cc4)C(=O)C23)c1 (stereo not given) | 0 | 0 | 0 | 107 | 0 | - | - | -
O=C(NC1CCCC1)C1CCN(c2cnccn2)CC1 | 0 | 0 | 0 | 0 | 0 | - | - | -
O=S(=O)(c1ccc(Br)s1)N1CCN(CCc2ccccc2)CC1 | 61 | 0 | 0 | 0 | 0 | 63 | 0 | 0
Cc1nc2cc(NC(=O)c3ccc(Br)s3)ccc2s1 | 51 | 0 | 0 | 0 | 0 | 69 | 0 | 0
